Ins promoter up = MIN6 insulin promoter up-regulation; MIN6 insulin promoter-GFP reporter, high-content imaging; active compounds read high; z-score at 5 µM; 190,000 compounds, 0.3% hits;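 active = z-score above 3 at 5 µM with at least 500 cells counted in the well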
ROMK mod = modulators of human ROMK potassium channel | P48048 | Tet-inducible ROMK, thallium flux fluorescence; actives lie on both sides | B-score at 10 µM | 130,000 compounds, 2% hits | AID 1918;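 active = signal ratio slope over the read window, or its plate-corrected B-score, at least 3 SD from the plate mean, either direction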;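 note: B-score of the F/F0 ratio slope over 7 to 12 s after thallium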
Target sequence (P48048 whole entry, looked up): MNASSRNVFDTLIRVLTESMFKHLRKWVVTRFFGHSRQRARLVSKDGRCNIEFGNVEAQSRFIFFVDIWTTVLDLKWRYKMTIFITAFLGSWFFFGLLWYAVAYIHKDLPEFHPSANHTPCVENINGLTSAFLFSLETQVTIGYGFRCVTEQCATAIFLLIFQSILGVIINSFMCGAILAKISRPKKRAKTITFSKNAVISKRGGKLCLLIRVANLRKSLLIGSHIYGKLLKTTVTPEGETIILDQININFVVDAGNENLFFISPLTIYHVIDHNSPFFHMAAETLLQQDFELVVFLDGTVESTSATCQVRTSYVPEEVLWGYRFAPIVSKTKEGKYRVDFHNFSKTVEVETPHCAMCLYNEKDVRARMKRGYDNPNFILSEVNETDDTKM
KCC2 mod = KCC2 (human) Cl- transport modulation | 190,000 compounds, 2.2% hits | Q9H2X9 | KCC2 cells, thallium flux FluoZin-2 fluorescence | B-score of Tl+ flux slope (higher = more flux/activation; lower = inhibition) at 10 µM;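 active = thallium flux slope and its plate-corrected score both differing from the plate sample mean at a set confidence after two filtering rounds, in either direction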;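 note: slope of fluorescence scaled to starting intensity during 10 to 20 s after thallium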
Insulin prom inh = TRM-6 insulin promoter activity inhibition. 130,000 compounds, 0.9% hits. inhibition, % at 2 µM. TRM-6 cells (human fetal islet line), insulin promoter-eGFP reporter, imaging; reporter expression induced with tamoxifen. AID 1273;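 active = inhibition above the mean plus 3 SD, with well images judged a real hit on visual review, cut at about 60% in these data, passing the limit was not always enough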
WT yeast gro inh = growth inhibition of WT yeast, mitochondrial fusion screen; mitochondrial fusion phenotypic screen, WT strain; inhibition, % at 10 µM; 190,000 compounds, 2.1% hits; AID 1362; in the data active = inhibition above about 58%; tested in S. cerevisiae
L major viab = inhibitors of Leishmania major promastigote growth | Leishmania major promastigotes, resazurin fluorescence viability | 200,000 compounds, 9% hits | AID 1063 | inhibition, % at 10 µM; in the data active = inhibition above about 50%;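 note: promastigotes grown with compound for 44 hours at 28 °C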
Active calls of the source: *. Only some compounds are listed: those with a hit (about 12% of all), similar ones and a draw of the others.

Screening Cc1ccc(/C=C2\CCC3=C2OC(N)=C(C#N)C3c2ccc(C)cc2)cc1 (stereo not drawn) returned Ins promoter up 2.1, ROMK mod -4.9*, KCC2 mod 0.098, WT yeast gro inh -13 and L major viab 100*.
Screening COc1ccc(C(=O)C(CN2CCOCC2)c2ccccc2)cc1 (stereo not drawn) returned Ins promoter up -3.7, ROMK mod 0.018, KCC2 mod 0.16, Insulin prom inh 92*, WT yeast gro inh 33 and L major viab 101*.
O=C(CCC1COc2ccccc2O1)Nc1ccc(Cl)cn1 (stereo not drawn) was read as Ins promoter up -0.5, KCC2 mod -1.5, Insulin prom inh -15, WT yeast gro inh -4 and L major viab 0.
For Cc1ccc(-c2nc(P(=O)(c3ccccc3)c3ccccc3)c(N3CCOCC3)o2)cc1 the results were Ins promoter up -0.69, ROMK mod -0.39, KCC2 mod -1.7, Insulin prom inh 8, WT yeast gro inh 6 and L major viab 21.
`N#C/C(=C\c1ccc(N2CCCCC2)c([N+](=O)[O-])c1)c1nn(-c2ccccc2)c(N)c1C#N` gave Ins promoter up -0.69, ROMK mod 0.13, KCC2 mod 0.77, Insulin prom inh 8, WT yeast gro inh 8 and L major viab 99*.
For Cc1cccc(C(=O)NCCNc2nc3cc(C)c(C)cc3cc2C)c1 the results were Ins promoter up -0.32, ROMK mod -0.088, KCC2 mod 0.062, WT yeast gro inh 42 and L major viab 19.
`c1ccc(COc2cccc(CN3CCN(c4ccccn4)CC3)c2)cc1` gave Ins promoter up -0.71, ROMK mod -0.95, Insulin prom inh -38, WT yeast gro inh 9 and L major viab 79*.
For O=C(CCc1ccc(Oc2cc([N+](=O)[O-])cc([N+](=O)[O-])c2)cc1)N1CCCCC1 the results were Ins promoter up 0.23, KCC2 mod -0.63, WT yeast gro inh 18 and L major viab 92*.
CN1CCN(S(=O)(=O)c2ccc(-c3ccc(S(=O)(=O)N4CCN(C)CC4)cc3)cc2)CC1 was read as Ins promoter up 0.58 and WT yeast gro inh 12.
Screening CSc1nc2sc3c(c2c2nnnn12)CCCC3 returned Ins promoter up 0.09, ROMK mod -0.12, Insulin prom inh -62, WT yeast gro inh -6 and L major viab 12.
`CCc1ccc(NC(=O)C(C)Oc2nnc(-c3cccs3)c(-c3cccs3)n2)cc1` (stereo not drawn) gave Ins promoter up -0.68, ROMK mod -0.12, Insulin prom inh 0, WT yeast gro inh 8 and L major viab 84*.
`CCOC(=O)C1CCN(Cc2cc(C(C)(C)C)c(O)c(C(C)(C)C)c2)CC1` gave Ins promoter up 0.13, ROMK mod -1.5, KCC2 mod -0.69, Insulin prom inh 57, WT yeast gro inh -2 and L major viab 42.
`COc1ccc(-c2noc(CCC(=O)Nc3cccc(C)c3)n2)cc1` gave Ins promoter up 0.57, ROMK mod -0.079, Insulin prom inh -7, WT yeast gro inh 10 and L major viab -7.
For CCc1ccc(OC)c(-c2csc(N)n2)c1 the results were Ins promoter up -0.14, ROMK mod 0.054, KCC2 mod -3, Insulin prom inh 45, WT yeast gro inh 58* and L major viab 0.
Screening Cc1ccc(S(=O)(=O)N2c3cc(C)ccc3OCC2C(C)(C)C)cc1 (stereo not drawn) returned Ins promoter up 0.16, KCC2 mod 0.96, WT yeast gro inh 69* and L major viab 1.
Screening O=C(COC(=O)c1ccc(F)cc1)NCCc1ccc(F)cc1 returned Ins promoter up -0.19, ROMK mod -0.37, KCC2 mod -1.8, WT yeast gro inh 1 and L major viab 0.
Screening Cc1ccc(-c2cc(C(=O)NN=C3CCCC3)c3ccccc3n2)cc1 returned Ins promoter up -0.73, WT yeast gro inh 19 and L major viab -2.
For CCOC(=O)C1C(=O)C=C(/C=C/c2ccccc2)CC1c1ccc(Cl)cc1 (stereo not drawn) the results were Ins promoter up -0.03, WT yeast gro inh -17 and L major viab -1.
Clc1ccc(-c2c[n+](Cc3ccc(Cl)c(Cl)c3)c3n2CCC3)cc1 was read as Ins promoter up -1.2, KCC2 mod -0.051, WT yeast gro inh 13 and L major viab 99*.
For c1cc(C2CCN(Cc3nc(-c4ccc5c(c4)OCO5)no3)CC2)ccn1 the results were Ins promoter up -1.2, KCC2 mod 0.52, WT yeast gro inh -6 and L major viab 95*.
For O=C(C1CCC(=O)N1Cc1cccnc1)N1CCN(c2ccc(F)cc2)CC1 (stereo not drawn) the results were Ins promoter up -0.8, WT yeast gro inh 10 and L major viab -5.
`CCOC(=O)N1CCN(C(=S)Nc2cc(OC)c(OC)cc2C(=O)OC)CC1` gave Ins promoter up 1.8, ROMK mod -0.094, KCC2 mod -0.024, Insulin prom inh -8, WT yeast gro inh 9 and L major viab 5.
For O=C(OCn1ncc(Br)c(Br)c1=O)c1ccccc1Cl the results were Ins promoter up 0.29, ROMK mod -2.1, WT yeast gro inh 80 and L major viab 101*.
COC(=O)c1ccccc1NC(=S)NC(NC(=O)c1ccco1)C(Cl)(Cl)Cl (stereo not drawn) was read as Ins promoter up 0.26, Insulin prom inh -19, WT yeast gro inh 6 and L major viab 20.
Cc1ccc(NS(=O)(=O)c2ccc(C(=O)OCC(=O)Nc3cc(C)on3)cc2)cc1 was read as Ins promoter up -0.11, KCC2 mod -0.36, Insulin prom inh 8, WT yeast gro inh 2 and L major viab 0.
Screening Cc1c(C#N)c(O)n(CCO)c(=O)c1N=Nc1ccc(S(N)(=O)=O)cc1 returned ROMK mod -0.63, KCC2 mod 0.57, Insulin prom inh -5, WT yeast gro inh 7 and L major viab 4.
`Cc1cc(N2CCCC2)nc2ccc(NC(=S)NC(C)C)cc12` gave Ins promoter up -0.34, ROMK mod 0.54, KCC2 mod -0.061, WT yeast gro inh 21 and L major viab 99*.
`CC(NC1CCCC1)c1ccccc1` (stereo not drawn) gave Ins promoter up 0.05, ROMK mod 0.48, KCC2 mod -0.88, WT yeast gro inh -29 and L major viab -5.
For COC(=O)[C@@]1(Cc2ccc(F)cc2)[C@H]2c3cc(C(=O)N(C)C)n(CCSCCO)c3C[C@H]2CN1C(=O)c1ccccc1 the results were Ins promoter up -0.73, ROMK mod 0.19, KCC2 mod 0.55, Insulin prom inh -30, WT yeast gro inh 1 and L major viab -4.
COC(=O)c1c(Oc2nc(OC)cc(OC)n2)cccc1Oc1nc(OC)cc(OC)n1 was read as Ins promoter up 0.33, ROMK mod 0.77, KCC2 mod 0.79, Insulin prom inh 5, WT yeast gro inh -5 and L major viab -4.
